This is one part of a sample in which the strongest signals are shown more often than they occur.
Key:
Assay in all cases: glycan array binding signal (z-score within array); higher = stronger binding
Conditions in all cases: glycan notation: IUPAC condensed, linker removed
[1] = target: Fuc(a1-2)Gal(b1-3)GalNAc(b1-4)[Neu5Ac(a2-3)]Gal(b1-4)Glc
Method in brief: (§1)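 Glycan array binding is given as a within-array Z-score, which can be read as non-binding when negative. The arrays, 3228 of them, came from the Consortium for Functional Glycomics database and were retained only where the protein sequence was available. Z-scores were averaged across arrays of the same protein sequence at different concentrations or buffers and across linkers.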

[2] = target: Fuc(a1-2)[Gal(a1-3)]Gal(b1-4)GlcNAc(b1-2)Man
Method in brief: as §1

[3] = target: Fuc(a1-2)[Gal(a1-3)]Gal(b1-4)GlcNAc(b1-2)Man(a1-3)[Fuc(a1-2)[Gal(a1-3)]Gal(b1-4)GlcNAc(b1-2)Man(a1-6)]Man(b1-4)GlcNAc(b1-4)GlcNAc
Method in brief: as §1

[4] = target: Fuc(a1-2)[Gal(a1-3)]Gal(b1-4)GlcNAc(b1-3)GalNAc
Method in brief: as §1

[5] = target: Fuc(a1-2)[Gal(a1-3)]Gal(b1-4)[Fuc(a1-3)]GlcNAc
Method in brief: as §1

Fuc(a1-4)GlcNAc = target: Fuc(a1-4)GlcNAc
Method in brief: as §1

[6] = target: Gal(a1-3)Gal(b1-3)GlcNAc(b1-2)Man(a1-3)[Gal(a1-3)Gal(b1-3)GlcNAc(b1-2)Man(a1-6)]Man(b1-4)GlcNAc(b1-4)GlcNAc
Method in brief: as §1

[7] = target: Gal(a1-3)Gal(b1-3)GlcNAc(b1-3)GalNAc
Method in brief: as §1

[8] = target: Gal(a1-3)Gal(b1-3)[Fuc(a1-4)]GlcNAc(b1-2)Man(a1-3)[Gal(a1-3)Gal(b1-3)[Fuc(a1-4)]GlcNAc(b1-2)Man(a1-6)]Man(b1-4)GlcNAc(b1-4)GlcNAc
Method in brief: as §1

[9] = target: Gal(a1-3)Gal(b1-4)GlcNAc(b1-2)Man
Method in brief: as §1

[10] = target: Gal(a1-3)Gal(b1-4)GlcNAc(b1-2)Man(a1-3)[Gal(a1-3)Gal(b1-4)GlcNAc(b1-2)Man(a1-6)]Man(b1-4)GlcNAc(b1-4)GlcNAc
Method in brief: as §1

[11] = target: Gal(a1-3)Gal(b1-4)GlcNAc(b1-6)GalNAc
Method in brief: as §1

[12] = target: Gal(a1-3)Gal(b1-4)[Fuc(a1-3)]GlcNAc
Method in brief: as §1

Gal(a1-4)Gal(b1-4)Glc = target: Gal(a1-4)Gal(b1-4)Glc
Method in brief: as §1

[13] = target: Gal(a1-4)Gal(b1-4)GlcNAc(b1-2)Man(a1-3)[Gal(a1-4)Gal(b1-4)GlcNAc(b1-2)Man(a1-6)]Man(b1-4)GlcNAc(b1-4)GlcNAc
Method in brief: as §1

Gal(a1-6)Glc = target: Gal(a1-6)Glc
Method in brief: as §1

[14] = target: Gal(b1-3)GlcNAc(b1-3)Gal(b1-4)GlcNAc(b1-2)[Gal(b1-3)GlcNAc(b1-3)Gal(b1-4)GlcNAc(b1-6)]Man(a1-6)[Gal(b1-3)GlcNAc(b1-3)Gal(b1-4)GlcNAc(b1-2)Man(a1-3)]Man(b1-4)GlcNAc(b1-4)[Fuc(a1-6)]GlcNAc
Method in brief: as §1

[15] = target: Gal(b1-3)GlcNAc(b1-3)Gal(b1-4)GlcNAc(b1-3)Gal(b1-4)GlcNAc(b1-2)[Gal(b1-3)GlcNAc(b1-3)Gal(b1-4)GlcNAc(b1-3)Gal(b1-4)GlcNAc(b1-6)]Man(a1-6)[Gal(b1-3)GlcNAc(b1-3)Gal(b1-4)GlcNAc(b1-3)Gal(b1-4)GlcNAc(b1-2)Man(a1-3)]Man(b1-4)GlcNAc(b1-4)[Fuc(a1-6)]GlcNAc
Method in brief: as §1

Gal(b1-4)Gal = target: Gal(b1-4)Gal
Method in brief: as §1

Gal(b1-4)Glc = target: Gal(b1-4)Glc
Method in brief: as §1

[16] = target: Gal(b1-4)GlcNAc(b1-2)Man(a1-3)Man(b1-4)GlcNAc(b1-4)GlcNAc
Method in brief: as §1

[17] = target: Gal(b1-4)GlcNAc(b1-3)Gal(b1-4)GlcNAc
Method in brief: as §1

[18] = target: Gal3S(b1-4)[Fuc(a1-3)]Glc6S
Method in brief: as §1

Gal3S4S(b1-4)GlcNAc = target: Gal3S4S(b1-4)GlcNAc
Method in brief: as §1

Gal3S6S(b1-4)GlcNAc = target: Gal3S6S(b1-4)GlcNAc
Method in brief: as §1

Gal6S(b1-3)GlcNAc = target: Gal6S(b1-3)GlcNAc
Method in brief: as §1

[19] = target: GalNAc(b1-4)GlcNAc(b1-2)Man(a1-3)[GalNAc(b1-4)GlcNAc(b1-2)Man(a1-6)]Man(b1-4)GlcNAc(b1-4)GlcNAc
Method in brief: as §1

GalNAc3S(b1-4)GlcNAc = target: GalNAc3S(b1-4)GlcNAc
Method in brief: as §1

Glc(b1-4)Glc = target: Glc(b1-4)Glc
Method in brief: as §1

[20] = target: GlcNAc(a1-4)Gal(b1-4)GlcNAc(b1-3)Gal(b1-4)GlcNAc
Method in brief: as §1

[21] = target: GlcNAc(a1-4)Gal(b1-4)GlcNAc(b1-3)Gal(b1-4)GlcNAc(b1-3)Gal(b1-4)GlcNAc
Method in brief: as §1

[22] = target: GlcNAc(b1-2)[GlcNAc(b1-4)]Man(a1-3)[GlcNAc(b1-4)][GlcNAc(b1-2)[GlcNAc(b1-6)]Man(a1-6)]Man(b1-4)GlcNAc(b1-4)[Fuc(a1-6)]GlcNAc
Method in brief: as §1

[23] = target: GlcNAc(b1-2)[GlcNAc(b1-6)]Man(a1-6)[GlcNAc(b1-2)Man(a1-3)]Man(b1-4)GlcNAc(b1-4)GlcNAc
Method in brief: as §1

GlcNAc(b1-3)Gal = target: GlcNAc(b1-3)Gal
Method in brief: as §1

[24] = target: GlcNAc(b1-3)Gal(b1-3)GalNAc
Method in brief: as §1

[25] = target: GlcNAc(b1-3)Gal(b1-4)GlcNAc(b1-3)Gal(b1-4)GlcNAc(b1-2)[GlcNAc(b1-3)Gal(b1-4)GlcNAc(b1-3)Gal(b1-4)GlcNAc(b1-6)]Man(a1-6)[GlcNAc(b1-3)Gal(b1-4)GlcNAc(b1-3)Gal(b1-4)GlcNAc(b1-2)Man(a1-3)]Man(b1-4)GlcNAc(b1-4)[Fuc(a1-6)]GlcNAc
Method in brief: as §1

[26] = target: GlcNAc(b1-3)Gal(b1-4)GlcNAc(b1-3)Gal(b1-4)GlcNAc(b1-3)Gal(b1-4)GlcNAc(b1-3)Gal(b1-4)GlcNAc(b1-2)Man(a1-3)[GlcNAc(b1-3)Gal(b1-4)GlcNAc(b1-3)Gal(b1-4)GlcNAc(b1-3)Gal(b1-4)GlcNAc(b1-3)Gal(b1-4)GlcNAc(b1-2)Man(a1-6)]Man(b1-4)GlcNAc(b1-4)GlcNAc
Method in brief: as §1

[27] = target: GlcNAc(b1-3)[GlcNAc(b1-6)]GalNAc
Method in brief: as §1

[28] = target: GlcNAc(b1-4)GlcNAc(b1-4)GlcNAc(b1-4)GlcNAc(b1-4)GlcNAc
Method in brief: as §1

[29] = target: Man(a1-2)Man(a1-2)Man(a1-6)[Man(a1-3)]Man
Method in brief: as §1

Man(a1-2)Man(a1-3)Man = target: Man(a1-2)Man(a1-3)Man
Method in brief: as §1

[30] = target: Man(a1-2)Man(a1-6)[Man(a1-3)]Man(a1-6)[Man(a1-2)Man(a1-2)Man(a1-3)]Man(b1-4)GlcNAc(b1-4)GlcNAc
Method in brief: as §1

[31] = target: Neu5Ac(a2-3)Gal(b1-3)GalNAc(b1-3)Gal(a1-4)Gal(b1-4)Glc
Method in brief: as §1

[32] = target: Neu5Ac(a2-3)Gal(b1-3)GlcNAc(b1-6)GalNAc
Method in brief: as §1

[33] = target: Neu5Ac(a2-3)Gal(b1-4)GlcNAc(b1-3)Gal(b1-4)GlcNAc
Method in brief: as §1

[34] = target: Neu5Ac(a2-3)Gal(b1-4)[Fuc(a1-3)]GlcNAc(b1-3)GalNAc
Method in brief: as §1

[35] = target: Neu5Ac(a2-6)Gal(b1-4)GlcNAc(b1-2)Man(a1-3)[GlcNAc(b1-4)][Neu5Ac(a2-6)Gal(b1-4)GlcNAc(b1-2)Man(a1-6)]Man(b1-4)GlcNAc(b1-4)GlcNAc
Method in brief: as §1

[36] = target: Neu5Ac(a2-6)Gal(b1-4)GlcNAc(b1-2)Man(a1-6)Man(b1-4)GlcNAc(b1-4)GlcNAc
Method in brief: as §1

[37] = target: Neu5Ac(a2-6)Gal(b1-4)GlcNAc(b1-3)Gal(b1-4)GlcNAc(b1-3)Gal(b1-4)GlcNAc(b1-2)Man(a1-3)[Neu5Ac(a2-6)Gal(b1-4)GlcNAc(b1-3)Gal(b1-4)GlcNAc(b1-3)Gal(b1-4)GlcNAc(b1-2)Man(a1-6)]GalNAc
Method in brief: as §1

[38] = target: Neu5Ac(a2-8)Neu5Ac(a2-3)Gal(b1-3)GalNAc(b1-4)[Neu5Ac(a2-8)Neu5Ac(a2-3)]Gal(b1-4)Glc
Method in brief: as §1

[39] = target: Neu5Ac(a2-8)Neu5Ac(a2-3)Gal(b1-4)Glc
Method in brief: as §1

[40] = target: Neu5Ac(a2-8)Neu5Ac(a2-8)Neu5Ac(a2-3)[GalNAc(b1-4)]Gal(b1-4)Glc
Method in brief: as §1

[41] = target: Neu5Gc(a2-3)Gal(b1-3)[Fuc(a1-4)]GlcNAc
Method in brief: as §1

[42] = target: Neu5Gc(a2-3)Gal(b1-4)[Fuc(a1-3)]GlcNAc
Method in brief: as §1

B1: SJCP3842 (Schistosoma japonicum) (protein)
chain: MFKMRIINLVNISTVLLLINLLQTKSRLVGKENGFMLTVSIYGAQLSDKMTSVPVSWTIDYEDPEKSAFKKLVTDSCDTFSEYVKSQIPKGSVDGQCTSHIFQRPGSGSGVSISLTLSFIYVDVTQPDTVALKTELEKHFANFVTIHSHKITQAQFRINQKAIVIPTGDKDAIDGSKWKIIAIIALVALAIVVIGGFIYICVK
- glycan array binding signal (z-score) [1]: 0.207
- glycan array binding signal (z-score) [2]: -1.05
- glycan array binding signal (z-score) [3]: 0.46
- glycan array binding signal (z-score) [4]: 0.343
- glycan array binding signal (z-score) [5]: 0.536
- glycan array binding signal (z-score) (Fuc(a1-4)GlcNAc): 4.44
- glycan array binding signal (z-score) [6]: 3.31
- glycan array binding signal (z-score) [7]: 0.153
- glycan array binding signal (z-score) [8]: 2.45
- glycan array binding signal (z-score) [9]: -1.09
- glycan array binding signal (z-score) [10]: -0.76
- glycan array binding signal (z-score) [11]: -0.327
- glycan array binding signal (z-score) [12]: 0.63
- glycan array binding signal (z-score) (Gal(a1-4)Gal(b1-4)Glc): -1.04
- glycan array binding signal (z-score) [13]: 2.55
- glycan array binding signal (z-score) (Gal(a1-6)Glc): -1.59
- glycan array binding signal (z-score) [14]: 1.25
- glycan array binding signal (z-score) [15]: 1.37
- glycan array binding signal (z-score) (Gal(b1-4)Gal): -0.475
- glycan array binding signal (z-score) (Gal(b1-4)Glc): -1.59
- glycan array binding signal (z-score) [16]: -0.919
- glycan array binding signal (z-score) [17]: -0.05
- glycan array binding signal (z-score) [18]: 2.61
- glycan array binding signal (z-score) (Gal3S4S(b1-4)GlcNAc): -0.987
- glycan array binding signal (z-score) (Gal3S6S(b1-4)GlcNAc): 2.36
- glycan array binding signal (z-score) (Gal6S(b1-3)GlcNAc): -0.626
- glycan array binding signal (z-score) [19]: 0.2
- glycan array binding signal (z-score) (GalNAc3S(b1-4)GlcNAc): 0.48
- glycan array binding signal (z-score) (Glc(b1-4)Glc): -0.571
- glycan array binding signal (z-score) [20]: -0.28
- glycan array binding signal (z-score) [21]: 2.47
- glycan array binding signal (z-score) [22]: 0.364
- glycan array binding signal (z-score) [23]: -0.597
- glycan array binding signal (z-score) (GlcNAc(b1-3)Gal): -1.01
- glycan array binding signal (z-score) [24]: -0.211
- glycan array binding signal (z-score) [25]: 1.43
- glycan array binding signal (z-score) [26]: -0.488
- glycan array binding signal (z-score) [27]: -0.578
- glycan array binding signal (z-score) [28]: 0.984
- glycan array binding signal (z-score) [29]: -0.903
- glycan array binding signal (z-score) (Man(a1-2)Man(a1-3)Man): -1.03
- glycan array binding signal (z-score) [30]: -0.995
- glycan array binding signal (z-score) [31]: 0.587
- glycan array binding signal (z-score) [32]: 1.36
- glycan array binding signal (z-score) [33]: 1.89
- glycan array binding signal (z-score) [34]: 2.37
- glycan array binding signal (z-score) [35]: -0.194
- glycan array binding signal (z-score) [36]: 2.88
- glycan array binding signal (z-score) [37]: 4.64
- glycan array binding signal (z-score) [38]: 3.14
- glycan array binding signal (z-score) [39]: -1.34
- glycan array binding signal (z-score) [40]: 0.881
- glycan array binding signal (z-score) [41]: -0.715
- glycan array binding signal (z-score) [42]: 0.854

Source: the supplement of paper PMC8728848
